Among the data in PubChem BioAssay (Tox21) are Potency and activity change, negative = cytotoxicity values, retold here.

This test in a line: cAMP Responsive Elements (CRE) small molecule agonists, cell-based qHTS assay: qHTS cell viability counter screen (AID 2060914). Further: nearly all actives have a fitted effect of over 50% in size. The essentials:
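In the same wells as the reporter read, viability of CRE-bla HEK 293T cells was quantified by CellTiter-Glo luminescence after a 3 h compound exposure.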
Background: Quantitative high-throughput screening tests each substance at several concentrations.

Inconclusive results are not listed. Where a call stands in place of a potency, no number is given. Values without a mark were called inactive. Activity calls are given as the source filed them. The call rests on the fitted dose curve; in most records, active means well fitted cell-killing curve with a large enough effect in the repeat runs; inconclusive means weak or mixed curves, or effect the other way; inactive means flat fitted curve, though single readings scatter.
Potency means the concentration at half of the fitted maximal effect.

`NC(=NCCCCCCN=C(N)/N=C(\N)Nc1ccc(Cl)cc1)/N=C(\N)Nc1ccc(Cl)cc1`: the Potency was 48.1 µM (active).
On the same count and under the same terms, the value for `CC(=O)OC(C)=O` was “inactive”.
For `Cc1[nH]cnc1C[C@H]1CCc2c(C)c3ccccc3n2C1=O`, the Potency result is “inactive”.
In the case of `CCc1cc(Cc2cc(CC)c(N)c(CC)c2)cc(CC)c1N`, the Potency result was “inactive”.
For the compound `CCCC1C(CC)=CC(CC)=CN1c1ccccc1` (stereo not given), the Potency entry is “inactive”.
The same measure, in the same setting: the value for `COC(=O)C1=C(C)NC(C)=C(C(=O)OCCCN2CCC(c3ccccc3)(c3ccccc3)CC2)C1c1cccc([N+](=O)[O-])c1` (stereo not given) was “inactive”.
On to `CCCCCCCCCCCCCCCC[N+](C)(C)CCN(Cc1ccc(OC)cc1)c1ncccn1`, for which the Potency is 26.6 µM (active).
Consider `O=C(Nc1cccc(C(F)(F)F)c1)c1cc(Br)cc(Br)c1O`, for which the Potency was 27.3 µM (active).
For the compound `C[C@]12CC[C@H]3C(=CCc4cc(O)ccc43)[C@@H]1CCC2=O`, the Potency entry is “inactive”.
With `NC(N)=NC(=O)Cc1c(Cl)cccc1Cl`, the Potency entry was “inactive”.
As for `Cc1cc(O)ccc1N`, the Potency entry was “inactive”.
Take `CC(CCl)OC(C)CCl` (stereo not given): the Potency entry is “inactive”.
Regarding `CCc1ccc(O)c(C(C)(C)C)c1`, the Potency result was “inactive”.
With `COC=O`, the activity change, negative = cytotoxicity is -1.81% [at 8.39 µM].
For the compound `O=C(O)CCc1nc(-c2ccccc2)c(-c2ccccc2)o1`, the Potency result is “inactive”.
Take `C/C=C(/C(=C/C)c1ccc(O)cc1)c1ccc(O)cc1`: the Potency entry was “inactive”.
On to `COC(=O)c1ccc(NC(C)=O)cc1OC`, for which the Potency result was “inactive”.
For `C[C@H]1c2cccc(O)c2C(O)=C2C(=O)[C@]3(O)C(O)=C(C(N)=O)C(=O)[C@@H](N(C)C)[C@@H]3[C@@H](O)[C@@H]21`, the Potency entry is “inactive”.
Regarding `CCc1cc(Cc2cc(CC)cc(C(C)(C)C)c2O)c(O)c(C(C)(C)C)c1`, the Potency entry is “inactive”.
For the compound `CC(Cc1ccc(O)c(O)c1)C(C)Cc1ccc(O)c(O)c1` (stereo not given), the Potency result is “inactive”.
